# Source: PubChem
# Methyltransferases: Primary Screen for Target Class Profiling of Small Molecule Inhibitors of Methyltransferases | purified enzyme, MTase-Glo SAH luminescence; active compounds read low | calls only at 40 µM | hit rate 3.9% among 25,000; call rule not given here
#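 Each enzyme was assayed with SAM and its substrate. SAH formation detected by MTase-Glo luminescence; single-point 40 uM screen[…].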
# * marks the source's active call; other numbers are inactive results; i = inactive; + = active, no number. This is one part of a sample in which hits are shown more often than they occur. % is set by controls: 0 for no effect and ±100 for the full control effect.
SMILES,Methyltransferases
NS(=O)(=O)c1ccc(-n2nc(C(F)(F)F)cc2-c2ccc(Cl)cc2)cc1,i
Cc1cc(N(C)C)ccc1-c1nc2ccc(-c3nc4ccc(N5CCN(C)CC5)cc4[nH]3)cc2[nH]1,+
COC(=O)C1(C)CCC2(C(=O)O)CCC3(C)C(=CCC4C5(C)CC(O)C(OC6OCC(O)C(O)C6O)C(C)(CO)C5CCC43C)C2C1 (configuration not stated),i
NC(=O)c1cnc(-c2ccc(C3(N)CCC3)cc2)c(-c2ccccc2)c1,+
C=C(C(=O)O)[C@@H]1CC=C2CCC[C@H](C)[C@@]2(C)C1,i
CC1CCC(NC(=O)C2(C)Cn3c(cc4occc43)C(=O)N2Cc2cccc(F)c2)CC1 (configuration not stated),i
CCOC(=O)CNC(=O)C1(C)Cn2c(ccc2-c2ccco2)C(=O)N1Cc1ccccc1Cl (configuration not stated),i
CCCN1C(=O)c2c(C(=O)NCc3ccc(N(C)C)cc3)ncn2CC1(C)C(=O)NCc1ccc(F)cc1 (configuration not stated),i
COc1ccc(CNC(=O)c2sc(=S)n3c2[nH]c(=O)c2cc4c(cc23)OCO4)cc1,i
O=C(NCc1ccc2c(c1)OCO2)c1ccc2c(=O)nc3c(-c4cccc(F)c4)n[nH]n3c2c1,i
COc1cc2c(cc1O)CC[C@@H]1[C@@H]2CC[C@]2(C)[C@@H](O)CC[C@@H]12,+
CCOC(=O)CNC(=O)N1Cc2c(sc3c2CCCC3)-n2cccc2C1c1ccc(CC)cc1 (configuration not stated),i
COC(=O)c1ccc(NC(=O)CN(C)S(=O)(=O)c2ccc3[nH]c4c(c3c2)CCCC4)cc1,i
COc1cccc(-c2ccc(NC(=O)C3CCCN3C(=O)CNC(C)=O)cc2)c1 (configuration not stated),i
Cc1ccc(Cn2c(=O)c3ccccc3n3c(SCC(=O)Nc4ccc(F)cc4)nnc23)cc1,i
CC(=O)NC(Cc1ccccc1)C(=O)O (configuration not stated),i
CC1=CC(=O)C2C(C)(C)CCC[C@]2(C)[C@H]1CC[C@H](C)CC(=O)O (some centres not stated),i
COc1ccc(OC)c2c1cc1n2CC(C)(C(=O)NC2CCCC2)N(CCN2CCOCC2)C1=O (configuration not stated),i
CCCNS(=O)(=O)c1ccc2[nH]c(=O)[nH]c2c1,i
CCCSCCCN1C(=O)c2cc(-c3ccc(CC)cc3)nn2CC1(C)C(=O)NC1CCCCC1 (configuration not stated),i
COc1ccc(C(=O)Nc2ccc3c(c2)CN(CCc2ccccc2)C(=O)C(C)O3)cc1OC (configuration not stated),i
Cn1c(=O)c2ccc(C(=O)NC3CCCCC3)cc2n2c(=O)n(CC(=O)Nc3ccccc3F)nc12,i
COc1cc(C2Oc3c(OC)cc(/C=C/C(=O)OC4CC(O)(C(=O)O)CC(O)C4O)cc3C2CO)ccc1O (configuration not stated),+
CN1C(=O)CCCCC1C(=O)NCCN1CCCCC1 (configuration not stated),i
CC1=CC(=O)C2C(C)(C)CCCC2(C)C12CCC1(COC(=O)C1)O2 (configuration not stated),+
SMILES,Methyltransferases
O=C1Cc2c([nH]c3ccc(Br)cc23)-c2ncccc2N1,+
O=C(Nc1ccc(Oc2cccnc2)cc1)C1CCN(CCCc2ccccc2)CC1,i
CN(C)C/C=C(/c1ccc(Br)cc1)c1cccnc1,+
COc1cccc(CN2C(=O)c3ccc(-c4ccccc4)n3CC2(C)C(=O)NC2CCCCC2)c1 (configuration not stated),i
CCc1cc2c(cc3n2CC(C)(C(=O)NC2CCCCC2)N(Cc2ccccc2OC)C3=O)s1 (configuration not stated),i
CC(C)Cn1c(=O)c2ccc(C(=O)NC3CCCCC3)cc2n2c(SCC(N)=O)nnc12,i
Cc1ccc(NC(=O)c2cc3n(n2)CC(C)(C(=O)NC2CCCCC2)N(C)C3=O)c(C)c1 (configuration not stated),i
NCCOc1cc(C(=O)Nc2cc(OCCN)c3ccccc3n2)nc(C(=O)Nc2cc(OCCN)c3ccccc3n2)c1,+
CCCn1c(=O)c2ccccc2n2c(=O)n(Cc3cccc(C)c3)nc12,i
CC(C)n1c(=O)c2ccc(C(=O)NC3CCCCC3)cc2n2c(=O)n(CC(=O)c3ccc(F)cc3)nc12,i
Cc1ccc(CN2C(=O)c3cc4occc4n3CC2(C)C(=O)NC2CCCCCCC2)cc1 (configuration not stated),i
CCOC(=O)c1cc2n(n1)CC(C)(C(=O)NCc1ccc(C)cc1)N(c1ccc(OCC)cc1)C2=O (configuration not stated),i
Cn1c(=O)c2ccc(C(=O)NC3CCCC3)cc2n2c(=O)n(CC(=O)c3cccc(Cl)c3)nc12,i
Cc1ccc(C#N)c(-c2cc(NCc3cccnc3)nc3[nH]ccc23)n1,i
COc1c2c(c(C)c3c1C(=O)OC3)O[C@@]1(C)C[C@@H](O)[C@]34O[C@](OC)(CC[C@]3(C)[C@H]1C2)OC4(C)C,i
CCOC(=O)Cn1cccc1-c1nc(-c2ccc(OC)cc2)c(-c2ccc(OC)cc2)s1,+
COc1ccc(-c2cc3n(n2)CC(C)(C(=O)NCc2ccccc2)N(c2ccc(Cl)cc2)C3=O)cc1 (configuration not stated),i
CCc1ccccc1N1C(=O)c2c(NC(C)=O)c3cc(F)ccc3n2CC1(C)C(=O)NC1CCCC1 (configuration not stated),i
O=C(CCc1nnc2n(Cc3ccc(F)cc3)c(=O)c3ccccc3n12)NCCc1ccccc1,i
CC1CC(=O)C2=C(O1)OC1(C)CCC3C(C)(C)C4OC4C(=O)C3(C)C1C2 (configuration not stated),+
COCCNc1cc(-c2ccc3ccccc3n2)c2cc[nH]c2n1,i
CCOC(=O)C1CCN(C(=O)c2ccc3nccn3c2)CC1,i
